# Measurements reported in the supplement of paper PMC9262897, “Low-cost anti-mycobacterial drug discovery using engineered E. coli” (Nature Communications, 2022).
# Where a name gives a salt, the structure may show the parent alone. ± gives the standard deviation of the averaged measurements.
# Columns and labels:
# Assay in all cases: growth (OD600 after 10 h); higher = more growth (less inhibition)
# [1] = test system: E. coli TESEC Alr+ wild-type control; conditions: compound 0.1 mM; raw OD600 reference: median of DMSO wells 0.241, cell-free background 0.041
# Protocol: (§1)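 TESEC Mtb Alr E. coli, or the Alr+ wild-type control, in 384-well plates with Prestwick library compounds at 0.1 mM and 1% DMSO, across arabinose induction levels of 1E3 to 1E7 nM. Growth is read as OD600 after 10 h at 37 °C in triplicate biological replicates.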
# E. coli TESEC Mtb Alr [2] = conditions: compound 0.1 mM
# Protocol: as §1
# E. coli TESEC Mtb Asd = conditions: compound 0.1 mM
# Protocol: (§2)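 TESEC E. coli strains in which the native enzyme is deleted and replaced by arabinose-inducible Mtb Asd, DapB, CysH or TrpD, each grown in its selective medium. Strains were screened against the Prestwick library at 0.1 mM and 1% DMSO in 384-well format at low and high arabinose induction. Growth is read as OD600 after 10 h in triplicate.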
# E. coli TESEC Mtb DapB = conditions: compound 0.1 mM
# Protocol: as §2
# [3] = test system: E. coli TESEC Alr+ wild-type control; conditions: compound 0.1 mM; raw OD600 reference: median of DMSO wells 0.49, cell-free background 0.052
# Protocol: (§3)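 TESEC Mtb Alr E. coli (ΔaraC ΔtolC ΔentC Δalr ΔdadX, arabinose-inducible Mtb Alr) or the Alr+ wild-type control strain, grown in defined M9-fructose medium without D-alanine in 96-well plates with Prestwick library compounds at 0.1 mM and 1% DMSO. Low Alr induction is 0.1 µM arabinose and high induction is 10 mM arabinose.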
# E. coli TESEC Mtb Alr [4] = conditions: compound 0.1 mM; remark: listed apart in the source
# Protocol: as §3
# [5] = arabinose 1000 nM, raw OD600 reference: median of DMSO wells 0.294, cell-free background 0.041
# [6] = arabinose 10000 nM, raw OD600 reference: median of DMSO wells 0.264, cell-free background 0.041
# [7] = arabinose 100000 nM, raw OD600 reference: median of DMSO wells 0.201, cell-free background 0.041
# [8] = arabinose 1000000 nM, raw OD600 reference: median of DMSO wells 0.193, cell-free background 0.041
# [9] = arabinose 10000000 nM, raw OD600 reference: median of DMSO wells 0.146, cell-free background 0.041
# [10] = arabinose induction (level): High, raw OD600 reference: median of DMSO wells 0.331, cell-free background 0.041
# [11] = arabinose induction (level): Low, raw OD600 reference: median of DMSO wells 0.417, cell-free background 0.041
# [12] = arabinose induction (level): High, raw OD600 reference: median of DMSO wells […], cell-free background 0.041
# [13] = arabinose induction (level): Low, raw OD600 reference: median of DMSO wells 0.227, cell-free background 0.041
# [14] = arabinose 100 nM, raw OD600 reference: median of DMSO wells 0.413, cell-free background 0.052
# [15] = arabinose 10000000 nM, raw OD600 reference: median of DMSO wells […], cell-free background 0.052
Structure (SMILES),growth [1],growth (E. coli TESEC Mtb Alr [2]; [5]),growth (E. coli TESEC Mtb Alr [2]; [6]),growth (E. coli TESEC Mtb Alr [2]; [7]),growth (E. coli TESEC Mtb Alr [2]; [8]),growth (E. coli TESEC Mtb Alr [2]; [9]),growth (E. coli TESEC Mtb Asd; [10]),growth (E. coli TESEC Mtb Asd; [11]),growth (E. coli TESEC Mtb DapB; [12]),growth (E. coli TESEC Mtb DapB; [13]),growth [3],growth (E. coli TESEC Mtb Alr [4]; [14]),growth (E. coli TESEC Mtb Alr [4]; [15])
Cc1ccsc1/C=C/C1=NCCCN1C [Morantel tartrate],0.248 ± 0.0087,0.306 ± 0.0079,0.252 ± 0.0038,0.204 ± 0.012,0.176 ± 0.0069,0.1525 ± 0.00097,0.358 ± 0.016,0.379 ± 0.034,0.205 ± 0.038,0.294 ± 0.089,0.513 ± 0.029,0.409 ± 0.0089,0.259 ± 0.17
CN(C)CCOC(c1ccccc1)c1ccccc1 [Diphenhydramine hydrochloride],0.2284 ± 0.002,0.296 ± 0.008,0.238 ± 0.0071,0.187 ± 0.013,0.151 ± 0.0087,0.148 ± 0.0063,0.194 ± 0.016,0.435 ± 0.016,0.195 ± 0.021,0.24 ± 0.051,0.495 ± 0.051,0.408 ± 0.0097,0.307 ± 0.029
N=c1nc(N2CCCCC2)cc(N)n1O [Minoxidil],0.244 ± 0.0093,0.28 ± 0.0067,0.247 ± 0.014,0.225 ± 0.0082,0.166 ± 0.0034,0.148 ± 0.0099,0.371 ± 0.048,0.384 ± 0.054,0.18 ± 0.0054,0.209 ± 0.019,0.45 ± 0.038,0.406 ± 0.0072,0.379 ± 0.034
C[C@@H](O[C@H]1OCCN(Cc2n[nH]c(=O)[nH]2)[C@H]1c1ccc(F)cc1)c1cc(C(F)(F)F)cc(C(F)(F)F)c1 [Aprepitant],0.136 ± 0.0085,0.107 ± 0.0059,0.116 ± 0.033,0.0735 ± 0.0056,0.0675 ± 0.0089,0.0777 ± 0.0096,0.0693 ± 0.0052,0.0731 ± 0.019,0.128 ± 0.015,0.089 ± 0.023,0.386 ± 0.22,0.442 ± 0.012,0.0589 ± 0.0033
Cc1cccc(CN2CCN(C(c3ccccc3)c3ccc(Cl)cc3)CC2)c1 (centres undefined) [Meclozine dihydrochloride],0.278 ± 0.0073,0.279 ± 0.011,0.302 ± 0.006,0.174 ± 0.023,0.129 ± 0.0042,0.185 ± 0.0054,0.207 ± 0.024,0.242 ± 0.0061,0.209 ± 0.0042,0.247 ± 0.021,0.427 ± 0.021,0.428 ± 0.031,0.143 ± 0.0093
CCCC(C(=O)OCCN(CC)CC)(c1ccccc1)c1ccccc1 [Proadifen hydrochloride],0.0491 ± 0.0002,0.04737 ± 0.00042,0.04077 ± 0.00038,0.0496 ± 0.0007,0.04163 ± 0.00032,0.04523 ± 0.00015,0.0541 ± 0.001,0.0665 ± 0.012,0.126 ± 0.0053,0.129 ± 0.0055,0.0545 ± 0.001,0.319 ± 0.17,0.0643 ± 0.01
C[C@]12CC[C@H]3[C@@H](CCC4=CC(=O)CC[C@@]43C)[C@@H]1CC[C@@H]2C(=O)CO [Deoxycorticosterone],0.119 ± 0.0025,0.163 ± 0.022,0.152 ± 0.0059,0.122 ± 0.0033,0.107 ± 0.002,0.127 ± 0.006,0.363 ± 0.012,0.245 ± 0.01,0.136 ± 0.008,0.165 ± 0.0069,0.333 ± 0.018,0.362 ± 0.022,0.157 ± 0.0071
C[C@H](CCC(=O)O)[C@H]1CC[C@H]2[C@@H]3[C@H](O)C[C@@H]4C[C@H](O)CC[C@]4(C)[C@H]3CC[C@]12C [Chenodiol],0.247 ± 0.0086,0.263 ± 0.0097,0.221 ± 0.0073,0.278 ± 0.021,0.146 ± 0.0057,0.143 ± 0.0086,0.216 ± 0.071,0.289 ± 0.049,0.168 ± 0.026,0.179 ± 0.0059,0.439 ± 0.059,0.392 ± 0.0058,0.209 ± 0.02
